Rows were chosen to be rich in hits. Some 1.6% of all compounds tested hit in one or more screens of this group.
Akt phos inh – blocks phosphorylation of Akt; Neuro2A IGF-stimulated pAkt S473 HTRF, 20 min; hits give low values; activity change, % for hits at 50 µM; 0.32% of 360,000 active; AID 651550; in the data active = activity change below about -80%; inconclusive = mostly about -51% to -80%; also: % is scaled to controls: 0 for no effect and ±100 for the full control effect
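Neuro2A cells in DMEM with 0.5% FBS, overnight at 37 deg C, given compound at single 50 µM final, then IGF (6 nM final) for 20 min at 37 deg C. Lysed; phospho-Akt Ser473 by HTRF after 24 h, 665/615 ratio.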
hERG WT inh – blocks the wildtype human KCNH2 potassium channel. U2OS, BacMam KCNH2, thallium flux FluxOr; hits give low values. 0.37% of 340,000 active. Q12809. activity change, % at 1.84 µM;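 active = maximum activity change below -70%; inconclusive = maximum activity change between -70% and -50%; inactive = maximum activity change above -50%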; also: % is scaled to controls: 0 for no effect and ±100 for the full control effect
Target sequence (Q12809 whole entry, looked up): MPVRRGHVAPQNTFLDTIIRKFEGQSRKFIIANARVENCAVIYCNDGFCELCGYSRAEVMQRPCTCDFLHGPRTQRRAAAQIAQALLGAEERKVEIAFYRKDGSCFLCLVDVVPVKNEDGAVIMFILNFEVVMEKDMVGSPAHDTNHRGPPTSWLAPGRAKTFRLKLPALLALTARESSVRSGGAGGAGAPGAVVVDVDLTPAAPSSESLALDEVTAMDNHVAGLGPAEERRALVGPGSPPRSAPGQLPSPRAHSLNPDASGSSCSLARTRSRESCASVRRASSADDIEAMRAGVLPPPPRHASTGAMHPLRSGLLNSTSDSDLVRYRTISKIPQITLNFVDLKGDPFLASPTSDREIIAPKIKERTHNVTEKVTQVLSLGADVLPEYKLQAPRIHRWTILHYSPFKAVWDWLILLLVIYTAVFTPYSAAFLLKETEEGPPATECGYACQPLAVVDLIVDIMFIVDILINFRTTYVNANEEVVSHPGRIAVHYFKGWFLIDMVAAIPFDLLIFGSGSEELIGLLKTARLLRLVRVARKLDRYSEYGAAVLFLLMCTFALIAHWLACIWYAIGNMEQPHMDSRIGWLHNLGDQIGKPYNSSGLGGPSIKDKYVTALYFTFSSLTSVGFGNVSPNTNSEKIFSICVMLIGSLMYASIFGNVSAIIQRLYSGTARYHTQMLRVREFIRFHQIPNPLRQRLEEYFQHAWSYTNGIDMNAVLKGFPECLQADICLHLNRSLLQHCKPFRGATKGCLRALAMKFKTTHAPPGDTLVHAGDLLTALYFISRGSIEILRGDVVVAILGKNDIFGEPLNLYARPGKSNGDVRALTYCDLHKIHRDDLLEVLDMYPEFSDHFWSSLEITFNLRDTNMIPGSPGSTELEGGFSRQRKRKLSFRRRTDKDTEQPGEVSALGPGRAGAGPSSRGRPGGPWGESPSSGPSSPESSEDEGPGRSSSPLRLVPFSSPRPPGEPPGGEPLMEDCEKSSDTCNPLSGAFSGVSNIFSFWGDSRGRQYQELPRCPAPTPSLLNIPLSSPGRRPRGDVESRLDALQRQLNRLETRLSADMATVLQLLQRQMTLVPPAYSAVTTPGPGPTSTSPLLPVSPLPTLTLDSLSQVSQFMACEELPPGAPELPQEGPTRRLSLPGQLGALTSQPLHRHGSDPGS
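U2OS cells were transduced with wild-type KCNH2 virus (2.03 x 10^8 / mL) for 4 h at room temperature, then cultured overnight at 37 C. Thallium flux was read with FluxOr dye. Rate constants were normalized to DMSO controls.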
gsp antag – gsp mutant antagonism. gsp-mutant cells, cAMP HTRF, 30 min. Potency, µM (highest dose often 76.9 µM), without a hit: at the top dose activity change, negative = inhibition, hits mostly inhibitors. 0.4% of 340,000 active; calls by dose curve; cell line not stated here;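 also: intracellular cAMP measured with PDE inhibitor Ro 20-1724 present during compound exposure; potency is read from the fitted curve at half-maximal effect; % is scaled to controls: 0 for no effect and ±100 for the full control effect; nearly all actives have a fitted effect of over 65% in size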
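HTRF cAMP read-out (cAMP-d2 plus anti-cAMP antibody-K in lysis buffer, 30 min RT). Before lysis, cells are exposed to compounds with […] for 30 min at 37C in DPBS containing Ca/Mg, BSA and Tween 20.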
gsp agonist – activates gsp, the McCune-Albright syndrome mutation; AID 624287; 0.13% of 340,000 active; Potency, µM (top dose mostly 76.9 µM), for the others: top-dose activation (cAMP increase), usual class: activators; gsp mutant cells, cAMP HTRF, 30 min; active = well fitted activation curve with a large enough effect; inconclusive = small, poorly fitted or top-dose-only effect, or another doubt; inactive = no such curve, though single readings can be large or run the other way; cell line not stated here;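 also: phosphodiesterase inhibitor Ro 20-1724 added with compounds to block cAMP breakdown; potency is read from the fitted curve at half-maximal effect; nearly all actives have a fitted effect of over 60% in size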
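Cells in DMEM/10% FBS with G418 were pretreated with compounds in DMSO plus […] (300 uM stock) for 30 min at 37C. cAMP was measured by HTRF (cAMP-d2 plus anti-cAMP antibody-K) after 30 min at room temperature.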
Glioma ERSR ind – induces the endoplasmic reticulum stress response in human glioma cells | 0.02% of 420,000 active | U87-MG GRP78 promoter luciferase reporter, 16 h | Potency, µM, without a hit: at the highest dose activation, usual class: activators; active = well fitted activation curve with a large enough effect; inconclusive = small, poorly fitted or top-dose-only effect; inactive = no such curve, though single readings can be large or run the other way; also: potency is read from the fitted curve at half-maximal effect; series mostly up to about 76 µM; % of control where 0% means no effect; nearly all actives have a fitted effect of over 35% in size
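Stably transfected U87-MG glioma cells carrying a GRP78-based luciferase sensor; 16 h compound incubation. Luminescence end-point read 10 min after Bright-Glo addition at room temperature.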
KCNH2 3.1 block – blocks the human KCNH2 3.1 channel isoform | U2OS KCNH2 3.1, thallium flux FluxOr; hits give low values | activity change, % (tested at about 1.8 µM) | 0.95% of 340,000 active | AID 720553;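 active = maximum activity change below -70%; inconclusive = maximum activity change from -70% to -50%; inactive = maximum activity change above -50%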;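 also: thallium influx rate constant from kinetic fluorescence after stimulation buffer; % is scaled to controls: 0 for no effect and ±100 for the full control effect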
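Steps: virus added to U2OS suspension (4 h, RT, dark); medium with 10% FBS added, cells plated, 37 C overnight; FluxOr/Red40 loading buffer 45 min RT; stimulation buffer, 2 min kinetic read; rate constant normalized.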
* marks the source's active call; other numbers are inactive results; [ ] = remark or other dose.

`O=C(c1ccc2c(c1)OCO2)N(Cc1cc2ccc(F)cc2nc1N1CCC(O)CC1)CC1CCCO1` (stereo not given) gave Glioma ERSR ind -4%.
`COc1ccc(SC[C@H](CC(C)C)N2CCN(CCc3ccccc3)CCC2=O)cc1` gave Akt phos inh inactive, hERG WT inh -75*, gsp antag -13%, gsp agonist -4%, Glioma ERSR ind -2% and KCNH2 3.1 block -106*.
Screening N=c1c(C(=O)NC2CCCC2)cc2c(=O)n3ccccc3nc2n1CC1CCCO1 (stereo not given) returned Akt phos inh inactive, hERG WT inh -22, gsp antag 2%, gsp agonist inconclusive, Glioma ERSR ind -4% and KCNH2 3.1 block -38.
Screening Cc1c(C(=O)N2CCCCCC2)sc2ncnc(NCC3CCCO3)c12 (stereo not given) returned Glioma ERSR ind -1%.
For COc1ccccc1C(=O)Nc1ccnn1C1CCN(CCCc2ccccc2)CC1 the results were Akt phos inh inactive, hERG WT inh -105*, gsp antag 0%, gsp agonist -14%, Glioma ERSR ind -3% and KCNH2 3.1 block -103*.
CC(C)C(NS(C)(=O)=O)c1nnc2n1CCN(Cc1ccc(C#CC(C)(C)O)cc1)CC2 (stereo not given) was read as Glioma ERSR ind 2%.
Screening COc1cc(CNC2CCCCCC2)cc(OC)c1 returned Akt phos inh inactive, hERG WT inh -5, gsp antag 8%, gsp agonist -1%, Glioma ERSR ind -3% and KCNH2 3.1 block -87*.
Screening COc1ccc(C)cc1NC(=O)C(Sc1nnc(Nc2cc(C)ccc2OC)s1)c1ccccc1 (stereo not given) returned Akt phos inh inactive, hERG WT inh -121*, gsp antag -3%, gsp agonist 8%, Glioma ERSR ind -2% and KCNH2 3.1 block -11.
For COc1cc(CN2CCc3nnc(C(NS(C)(=O)=O)C(C)C)n3CC2)ccc1F (stereo not given) the results were Glioma ERSR ind -5%.
`Cc1c(C(=O)Nc2ccc(F)cc2)c2ccccn2c1CCc1ccncc1` gave Akt phos inh inactive, hERG WT inh -14, gsp antag 11µM*, gsp agonist 2%[15.4 µM], Glioma ERSR ind 6% and KCNH2 3.1 block -27.
Screening COc1ccc(S(=O)(=O)N2CCN(CC(=O)Nc3cc(Cl)ccc3Cl)CC2)cc1 returned Akt phos inh inactive, hERG WT inh 1, gsp antag 19%, gsp agonist 8%, Glioma ERSR ind -4% and KCNH2 3.1 block -85*.
`OC1(c2cccnc2)CCN(Cc2ccc3c(c2)CN(Cc2cc4ccccc4s2)CCO3)CC1` gave Glioma ERSR ind -3%.
Screening O=C(c1ccc2c(c1)OCO2)N1CCC2(CC1)Oc1ccc(F)cc1C(=O)C21CC(c2cccnc2)=NO1 (stereo not given) returned Akt phos inh inactive, hERG WT inh -9, gsp antag 35µM*, Glioma ERSR ind -1% and KCNH2 3.1 block -2.
For O=C(NCC1CCC2(CCN(Cc3cccc4cccnc34)CC2)O1)c1ccco1 (stereo not given) the results were Glioma ERSR ind 1%.
O=c1[nH]c2ccc(S(=O)(=O)N3CCC(Cc4ccccc4)CC3)cc2o1 was read as Akt phos inh inactive, hERG WT inh -1, gsp antag 25µM*, gsp agonist 8%, Glioma ERSR ind -3% and KCNH2 3.1 block -2.
COC(=O)C1=C(C)NC(C)=C(C(=O)OC)C1C1CC=CCC1 (stereo not given) was read as Akt phos inh -130%*, hERG WT inh -6, gsp antag -3%, gsp agonist 0%, Glioma ERSR ind -3% and KCNH2 3.1 block 2.
CCn1c2ccccc2c2nnc(SCC(=O)NCCOC)nc21 was read as hERG WT inh -3, gsp antag 4%, gsp agonist 10µM*, Glioma ERSR ind 2% and KCNH2 3.1 block 1.
For COc1cccc(NC(=O)c2ccccc2OCC(=O)Nc2ccc(Br)cc2)c1 the results were Glioma ERSR ind -4%.
N#Cc1cc(-c2ccc(Cl)cc2)cnc1Sc1ccccc1 was read as Akt phos inh inactive, hERG WT inh 8, gsp antag 11%, gsp agonist 0%, Glioma ERSR ind 1% and KCNH2 3.1 block -79*.
`COc1ccc(CN2CCOc3ccc(CN4CCC(O)CC4)cc3C2)c(OC)c1OC` gave Glioma ERSR ind 0%.
OCCN1CCN(Cc2ccc3c(c2)CN(Cc2cccn2-c2ccccn2)CCO3)CC1 was read as Glioma ERSR ind -3%.
CC1C=CCC2C(=O)N(c3cccc(C(=O)N4CCN(c5ccc(F)cc5)CC4)c3)C(=O)C12 (stereo not given) was read as Akt phos inh inactive, hERG WT inh -26, gsp antag -12%, gsp agonist 28µM*, Glioma ERSR ind 0% and KCNH2 3.1 block -4.
`CCOC(=O)c1sc(NC(C)=O)c(C(=O)OCC)c1C` gave Akt phos inh inactive, hERG WT inh -1, gsp antag 15%, gsp agonist 10%, Glioma ERSR ind -6% and KCNH2 3.1 block -12.
Screening Cc1ccc(NC(=O)Nc2ncccc2C)cc1 returned Akt phos inh inactive, hERG WT inh -4, gsp antag 3%, gsp agonist 3%, Glioma ERSR ind -2% and KCNH2 3.1 block -15.
COCC1CCCN(Cc2ccc3c(c2)CN(C(=O)c2cn4ccc(C)cc4n2)CCO3)C1 (stereo not given) was read as Glioma ERSR ind -3%.
O=C(NCCc1ccccc1)C(c1ccccc1F)N(C(=O)c1csnn1)C1CC1 (stereo not given) was read as Akt phos inh inactive, hERG WT inh 13, gsp antag 0%, gsp agonist 10%, Glioma ERSR ind -3% and KCNH2 3.1 block -86*.
Screening CCOc1ccc2nc(N(CCN(C)C)C(=O)/C=C/c3cccs3)sc2c1 returned hERG WT inh 39, gsp antag -2%, gsp agonist 9%, Glioma ERSR ind -7% and KCNH2 3.1 block -7.
